The list is not random: actives were taken first. Their share in the collection is about 4.4%.
NFkB transloc inh = blocks IL-1B driven NFkB nuclear translocation in HUVEC cells. HUVEC IL-1B NFkB p65 nuclear translocation imaging. inhibition, % at 2 µM. 0.43% of 94,000 active. AID 796;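 active = inhibition above about 30% together with a positive call from visual inspection of the well image, limit read from the data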;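 also: nuclear over cytoplasmic p65 intensity ratio measured by imaging; 0% = IL-1B stimulated DMSO wells and 100% = unstimulated DMSO wells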
HUVEC tox IL1B = toxic to HUVEC cells under IL-1B stimulation; HUVEC cell count loss, Hoechst imaging, IL-1B stimulated; cell count reduction, % at 2 µM; 0.41% of 94,000 active; AID 845;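 active = cell count reduction more than 3 SD above the screen-wide mean, cut at about 70% in these data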;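 also: normalized per plate to untreated control cells as the no-loss baseline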
Cav3 T inh = human Cav3.2 channel inhibition, primary screen; O95180; Cav3.2-expressing cells, Fluo-4 calcium fluorescence FDSS; hits give low values; B-score at 10 µM; 4% of 100,000 active; AID 449739;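 active = single-dose well whose peak fluorescence ratio is a statistical outlier from its plate by either plate-standardised score or position-corrected B-score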
IL1B NFkB pot = enhances IL-1B driven NFkB nuclear translocation; HUVEC IL-1B NFkB p65 nuclear translocation imaging; activation, % at 2 µM; 0.3% of 94,000 active;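 active = activation above 40%, about the mean plus 3 SD, also judged a hit on visual image review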;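 also: percent activation is computed from the nuclear over cytoplasmic p65 intensity ratio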
Numbers without * were called inactive; . = no result given.

SMILES | NFkB transloc inh | HUVEC tox IL1B | Cav3 T inh | IL1B NFkB pot
COc1cccc(NC(=O)N2CCCC2C(=O)NC2CC2)c1 (stereo not drawn) | -1.3 | -20.5 | -0.651 | 1.3
C/C(=N\NC(=O)c1ccccc1O)C1C(=O)c2ccccc2C1=O | -16.6 | -3.1 | -7.19* | 16.6
COc1ccc(C(=O)Nc2c(Cl)cc(Cl)cc2C(=O)NCCN2CCOCC2)cc1 | -34.0 | -56.4 | 0.808 | 34.0
FC(F)(F)c1cc(C(F)(F)F)c2ccc(N3CCN(c4ccc(Cl)cc4)CC3)nc2n1 | -18.9 | 25.6 | -7.03* | 18.9
Cc1cc(C)nc(SCC(=O)NC2=NC(=O)C(C)S2)n1 (stereo not drawn) | -18.8 | 78.5* | 0.664 | 18.8
Cn1c(C2=C(O)CN(c3ccc4c(c3)OCCO4)C2=N)nc2ccccc21 | 8.8 | -0.5 | 0.583 | -8.8
O=C(Nc1ccccc1)c1ccn[nH]1 | 31.4* | 19.4 | 0.054 | -31.4
Cc1ccc(N2C(=O)CSC2c2ccccn2)cc1Cl (stereo not drawn) | -9.5 | 10.1 | 0.0862 | 9.5
O=C(NCc1ccccc1)Oc1cccc(Cl)c1 | -42.3 | -62.4 | -1.25 | 42.3*
O=C([C@H](Cc1ccccc1)NS(=O)(=O)c1ccc(Cl)cc1)N1CC[C@@]2(O)CCCC[C@H]2C1 | 12.9 | -12.6 | -3.34* | -12.9
COc1ccc(OC)c(/C(O)=C/C(=O)C(=O)Nc2ccccc2OC)c1 | . | . | -8.53* | .
COC(=O)c1ccc2c(c1)NC(=O)C1CCCN21 (stereo not drawn) | . | . | -4.26* | .
CCN(CC)CC(C(=O)N(CC)CC)P(=O)(c1ccccc1)c1ccccc1 (stereo not drawn) | 8.1 | 15.5 | 0.227 | -8.1
CNC(=O)c1sc(-c2ccc(Cl)cc2)nc1C | 14.9 | 75.2* | 0.807 | -14.9
CCOC(=O)C(C)n1cnc2c(nnn2-c2cccc(Cl)c2)c1=O (stereo not drawn) | 8.9 | 2.8 | -0.0356 | -8.9
O=C(NCCSCc1ccc(Cl)cc1Cl)c1ccc(CN2CCOCC2)cc1 | 1.1 | -8.6 | -4.32* | -1.1
O=C(CSc1ncc(-c2ccc(F)cc2)n1Cc1ccco1)Nc1ccc2c(c1)OCO2 | -5.9 | 35.0 | -4.75* | 5.9
O=C(c1nc2nc(-c3ccccc3)cc(C(F)(F)F)n2n1)N1CCOCC1 | 3.5 | 27.9 | 0.702 | -3.5
O=C(Cc1ccc(Nc2nc3ccc(Br)cc3[nH]2)cc1)NCCc1cccs1 | -1.8 | -17.3 | -3.16* | 1.8
Cc1ccc2[nH]cc(CCNC(=O)Nc3ccccc3)c2c1 | 0.8 | 10.5 | -3.93* | -0.8
Cc1cccc(C)c1OCC(=O)NNC(=O)Nc1ccc(Cl)cc1 | -7.8 | -13.5 | -1.64 | 7.8
Cc1ccc2nc(/C(C#N)=C\c3cc(C)n(-c4cccc([N+](=O)[O-])c4)c3C)[nH]c2c1 | -0.2 | 25.4 | -6.11* | 0.2
COc1ccc(N2CCN(CCNC(=O)CCNS(=O)(=O)c3cccs3)CC2)cc1 | . | . | 0.493 | .
O=C(c1ccco1)N1CCN(Cc2ccc(Cl)cc2)CC1 | -10.1 | -13.5 | . | 10.1
COc1ccc(CNc2nc3c(c(C(F)(F)F)n2)CCCCC3)cc1 | . | . | -2.52 | .
SMILES | NFkB transloc inh | HUVEC tox IL1B | Cav3 T inh | IL1B NFkB pot
COc1ccccc1CNC(=O)C1CC(c2ccccc2F)=NO1 (stereo not drawn) | . | . | 0.67 | .
Cc1ccc2nc(/C(C#N)=C\c3ccc([N+](=O)[O-])o3)[nH]c2c1 | 37.5* | -36.3 | -1.08 | -37.5
OCCCc1nc2n(n1)C(c1cccs1)C=C(c1ccccc1)N2 (stereo not drawn) | 6.6 | 14.3 | -9.93* | -6.6
CCOc1ccc(S(=O)(=O)Nc2nc3ccccc3nc2N2CCN(C)CC2)cc1 | -3.6 | -8.3 | 1.19 | 3.6
Cc1cc(NC(=O)C(C)Oc2ccc(Cl)cc2Cl)n(-c2ccccc2)n1 (stereo not drawn) | -18.3 | -9.8 | -3.51* | 18.3
Cc1cc(C)n(CC(O)Cn2c3ccccc3c3ccccc32)n1 (stereo not drawn) | -19.4 | -10.8 | -4.15 | 19.4
CCN(CC)S(=O)(=O)c1cccc(-c2nnc(SCC(=O)c3cc(C)n(C)c3C)o2)c1 | -13.2 | -33.7 | -0.479 | 13.2
CCOC(=O)Cc1cc(=O)[nH]c(/N=C(\N)Nc2ccc(C)cc2C)n1 | -3.7 | -7.6 | -2.85 | 3.7
CCOc1ccc(Cn2nnc(C(=O)NCc3ccc(OC)cc3)c2N)cc1 | 0.5 | 9.5 | -5.21* | -0.5
COC(=O)CCS(=O)(=O)c1ccc(Cl)cc1 | -16.0 | 2.2 | 0.778 | 16.0
CC[C@H](C)[C@@H](C(=O)N1CCNCC1)n1cc([C@@H](N)CC(C)C)nn1 | . | . | 1.11 | .
CCn1c(SCC(=O)Nc2oc(-c3ccccc3)c(-c3ccccc3)c2C#N)nnc1-c1ccncc1 | 0.5 | -14.5 | -1.99 | -0.5
Cc1ccccc1N=C(NOCc1ccccc1)c1nonc1N | -16.0 | -22.5 | -6.56* | 16.0
Cc1cccc(Nc2nc(N)nc(CN3CCN(c4ccccc4)CC3)n2)c1 | 17.7 | -30.4 | -3.67* | -17.7

Screens (PubChem)
